# BoNT-F LC inh – BoNT F light chain protease inhibition; inhibition, % at 10 µM; hit rate 0.22% among 360,000; Multiplex microsphere protease cleavage assay, flow cytometry; in the data active = inhibition above about 35%, passing the limit was not always enough; inconclusive = no clear call, values can overlap the other calls; also: plate controls were buffer without enzyme for full effect and enzyme alone for no effect
# BoNT-A LC inh2 – blocks Botulinum neurotoxin A light chain protease | multiplex microsphere protease substrate cleavage, flow cytometry | inhibition, % at 10 µM | hit rate 0.17% among 360,000 | AID 588499; also: plate controls were buffer without enzyme for full effect and enzyme alone for no effect
# BJeLR lethal – BJeLR cell viability loss; BJeLR (HRASV12) viability, CellTiter-Glo ATP luminescence, 48 h; inhibition, % (concentration not given with the values); hit rate 0.17% among 300,000; in the data active = inhibition above about 50%; inconclusive = no clear call, values can overlap the other calls
# Anthrax LF prot – blocks Bacillus anthracis lethal factor protease; hit rate 0.12% among 360,000; inhibition, % at 10 µM; AID 588501; multiplex microsphere protease cleavage assay, LF; also: plate controls were buffer without enzyme for full effect and enzyme alone for no effect
# Target sequence (P15917 whole entry, looked up): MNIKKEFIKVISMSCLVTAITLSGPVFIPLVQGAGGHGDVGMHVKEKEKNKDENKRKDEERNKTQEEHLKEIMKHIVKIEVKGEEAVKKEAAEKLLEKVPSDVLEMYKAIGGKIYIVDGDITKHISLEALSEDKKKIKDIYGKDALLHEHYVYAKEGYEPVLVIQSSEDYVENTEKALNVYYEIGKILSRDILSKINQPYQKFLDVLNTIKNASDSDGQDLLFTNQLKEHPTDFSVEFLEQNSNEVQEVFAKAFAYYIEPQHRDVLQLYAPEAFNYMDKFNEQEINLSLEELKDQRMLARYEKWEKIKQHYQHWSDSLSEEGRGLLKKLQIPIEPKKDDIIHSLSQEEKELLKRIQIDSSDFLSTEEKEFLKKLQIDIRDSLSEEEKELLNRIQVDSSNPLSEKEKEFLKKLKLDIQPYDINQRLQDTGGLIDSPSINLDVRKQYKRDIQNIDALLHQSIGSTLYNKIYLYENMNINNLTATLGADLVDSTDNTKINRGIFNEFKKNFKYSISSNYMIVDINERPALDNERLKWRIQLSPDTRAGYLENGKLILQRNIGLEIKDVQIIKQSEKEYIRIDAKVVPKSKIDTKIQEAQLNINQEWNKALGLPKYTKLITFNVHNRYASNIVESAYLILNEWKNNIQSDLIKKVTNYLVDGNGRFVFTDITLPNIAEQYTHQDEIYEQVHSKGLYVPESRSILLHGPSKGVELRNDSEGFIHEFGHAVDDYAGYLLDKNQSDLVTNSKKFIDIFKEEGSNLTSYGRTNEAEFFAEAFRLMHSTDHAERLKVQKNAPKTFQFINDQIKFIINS
# Bead autofluor – compound fluorescence in toxin protease inhibitor counterscreen; compound autofluorescence counterscreen, microsphere flow cytometry; hits give high values; hit rate 3.1% among 360,000; fluorescence intensity (no concentration beside the values); AID 624483; in the data active = fluorescence intensity above about 16000; inconclusive = no clear call, values can overlap the other calls
# SARS 3CLpro inh – SARS-CoV 3CLpro protease inhibition | hit rate 0.14% among 290,000 | recombinant SARS-CoV 3CLpro, quenched FRET peptide cleavage | P0C6X7 | inhibition, % at 6 µM; in the data active = inhibition above about 12%
# * hit, by the source's call; ? = inconclusive; · = no result given. Compounds with a hit are over-represented: about 3.6% of the library has one in this group of screens. Rule as the data show it, unless noted: active = inhibition above about 30%; inconclusive = no clear call, values can overlap the other calls; inactive = below that.
SMILES,BoNT-F LC inh,BoNT-A LC inh2,BJeLR lethal,Anthrax LF prot,Bead autofluor,SARS 3CLpro inh
CN1CCN(c2nc(-c3ccc(Cl)cc3)cc(=O)[nH]2)CC1,?,-4,6,-6,4524,-5
CCN(CC)c1ccc(NC(=O)c2cccc(F)c2)c(C)c1,-3,1,9,-6,5575,-2
COc1cc2c(cc1OC)CN(C(=O)C1(c3ccccc3)CC1)CC2,3,?,2,0,19639*,2
CON=C1CCN(c2ncc(C(F)(F)F)cc2Cl)CC1,1,?,15,1,19907*,-1
COc1ccc(NC(=O)C2CC(c3cc(OC)c(OC)c(OC)c3)=NO2)cc1OC (stereo not given),1,5,-8,-2,21486*,-1
CCc1ccc(N(CC(=O)N2CCOCC2)S(C)(=O)=O)cc1,?,8,0,6,3812,-5
O=C(COC(=O)c1ccccc1NS(=O)(=O)c1cccs1)NCC12CC3CC(CC(C3)C1)C2,-12,0,8,-5,2550,7
COc1ccccc1CNC(=O)CN(C)S(=O)(=O)c1cccc2cccnc12,-3,0,11,0,4805,3
Cc1nn(Cc2ccccc2)c(C)c1NC(=O)c1cc(-c2ccc3c(c2)OCO3)on1,-2,?,-20,1,16514*,7
CC(C)NC(=O)CN1C(=O)C(=O)c2ccccc21,-2,?,-14,-3,22994*,4
CCOCc1cc(CN2CCC(CCC(=O)NC3CC3)CC2)ccc1OC,·,·,-7,·,·,-8
COc1cc(C2=NOC(C(=O)NCc3ccc(F)cc3)C2)cc(OC)c1OC (stereo not given),-6,-2,23,0,17938*,2
CCCC1=C(C(=O)OCC)C2(C(=O)Nc3ccc(C)cc32)C(C#N)=C(N)O1 (stereo not given),1,?,1,2,20310*,1
Cc1cc(N2CCCCC2)nc2ccccc12,-5,-1,1,-3,4402,4
O=C(Cn1cncn1)NCc1cccc2ccccc12,1,?,-14,-2,22835*,5
Cn1c(=O)c(NC2CCCCC2)c2c3c(cccc31)C(=O)c1ccccc1-2,11,44*,·,23,8853,-5
O=C(C1CCCN(S(=O)(=O)c2cccc3nsnc23)C1)N1CCc2ccccc21 (stereo not given),-20,0,1,0,4245,3
Cc1cc(C)c2nc(SCc3ccc([N+](=O)[O-])cc3)nc(C)c2c1,-2,?,2,1,20592*,-3
CCOC(=O)c1ccc(COC(=O)c2ccc3c(c2)-c2ccccc2C3=O)cc1,-12,2,1,-6,5898,0
COc1ccc(CCNC(=O)CSc2nnc3ccc(-c4ccccn4)nn23)cc1OC,·,·,-3,·,·,·
Cc1nn(CCOc2ccccc2)c(=O)n1-c1ccc(F)cc1,1,1,7,-5,16122,2
O=C1NC(=O)/C(=C/C(=O)N2CCOCC2)S1,-14,-2,10,-2,2590,4
O=c1c2c3c(sc2n(CCN2CCCCC2)c(=O)n1Cc1ccco1)CCCCC3,-11,?,-11,-4,27290*,8
CC(=O)N(CN1C(=O)c2ccccc2C1=O)c1ccc2c(c1)oc1ccccc12,-10,-1,-11,-1,2074,1
CCn1cc(C(=O)NCc2ccco2)c(=O)c2cc(S(=O)(=O)N3CCC(C)CC3)ccc21,0,2,7,-11,20447*,0
SMILES,BoNT-F LC inh,BoNT-A LC inh2,BJeLR lethal,Anthrax LF prot,Bead autofluor,SARS 3CLpro inh
COc1cccc(CN(C)C(=O)CC[C@H]2O[C@@H](n3ccc(=O)[nH]c3=O)[C@H](O)[C@@H]2O)c1,-28,-3,·,-10,6051,·
CNC(=O)C1CCC(=O)N1Cc1ccccc1Cl (stereo not given),-1,0,4,-2,23165*,0
COc1ccc(-c2noc(-c3ccccc3C(=O)Nc3cccnc3)n2)cc1,5,-1,7,-4,3868,0
Cc1cccc(C)c1OCC(=O)NCc1nnc(SCC(=O)NC2CCCCC2)n1C,-5,?,-2,-5,22773*,-3
O=c1c2nnn(Cc3ccc(Cl)cc3)c2ncn1Cc1ccc(F)cc1,-2,1,-10,-1,22862*,3
Cc1ccc(Nc2cc(C)c(O)c(C)c2)cc1,?,-1,-5,1,3385,0
O=S1(=O)NC(C2CC2c2ccccc2)CCO1 (stereo not given),-3,0,8,-3,4258,-8
CCc1c(C)sc(NC(=O)c2ccco2)c1C(=O)N1CCCCC1,1,2,-15,0,22698*,3
O=C1N[C@@H](Cc2ccccc2)C(=O)N1CCN1CCOCC1,2,?,-3,-2,22937*,-2
Cc1ccc(OCC(=O)NCCN2CCOCC2)cc1C,10,0,7,-3,3504,3
COc1cccc(C(=O)N2CCCN(C)CC2)c1OC,37*,4,4,16,3084,-2
CCOc1ccccc1NC(=O)CN(c1cc(C)cc(C)c1)S(=O)(=O)c1c(C)noc1C,-2,0,-4,-2,5010,-1
O=c1cc(N2CCN(Cc3ccccc3)CC2)[nH]c(=O)n1-c1ccc(Br)cc1,-6,0,-8,-10,5681,-6
Cc1ccc(S(=O)(=O)N2CCC(C(=O)NCCN3CCCCCC3)CC2)cc1,-16,?,1,-2,18618*,1
CCC(=O)Nc1ccc(C(=O)NNC(=O)CCCCC(=O)NNC(=O)c2ccc(NC(=O)CC)cc2)cc1,-2,0,·,-3,2882,·
O=C(NCCC(=O)N(Cc1ccco1)Cc1cccs1)c1ccccc1Cl,-6,0,·,-3,5841,·
O=C(Nc1ccc2ccccc2c1)c1nn(C23CC4CC(CC(C4)C2)C3)cc1Br,-6,-2,2,-3,23799*,-4
C=CCn1c(SCC(=O)NC23CC4CC(CC(C4)C2)C3)nc2cc(C(=O)O)ccc2c1=O,-4,0,18,-1,3829,7
N#Cc1nc(-c2cccs2)oc1N1CCN(c2ccccc2)CC1,-5,-3,2,-3,20556*,0
CC(CNC(=O)c1ccccc1[N+](=O)[O-])NC(=O)c1ccccc1[N+](=O)[O-] (stereo not given),·,·,2,·,·,·
CCOC(=O)c1c(C)[nH]c(C(=O)CN2CCOCC2)c1C,-2,0,-14,-2,23350*,-1
CCC(=O)N(CC)c1nc(-c2ccc(OC)cc2)cs1,-1,-1,3,-3,23376*,5
C=CCN(C(=O)Nc1ccc(Cl)cc1)C1CC(=O)N(c2ccc(OC)cc2)C1=O (stereo not given),20,2,1,2,8563,4
CC1=CC(=O)N(c2cccc(C(F)(F)F)c2)C1c1ccc(Cl)cc1 (stereo not given),-1,1,4,-2,23466*,9
CCOC(=O)c1c(C)c(C(=O)NCCCOC(C)C)c(C)n1C,2,2,2,-6,19718*,3
